Mdm2 MdmX PPI – inhibitors of human Mdm2-MdmX association, primary screen, cell-based, luminescence, split luciferase, SaOS-2, uHTS. SaOS-2 split-luciferase Mdm2/MdmX complementation. inhibition, % at 8 µM. hit rate 3% among 330,000;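 active = inhibition of at least 50% at 8 µM in the primary screen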
Target sequence (O15151 whole entry, looked up): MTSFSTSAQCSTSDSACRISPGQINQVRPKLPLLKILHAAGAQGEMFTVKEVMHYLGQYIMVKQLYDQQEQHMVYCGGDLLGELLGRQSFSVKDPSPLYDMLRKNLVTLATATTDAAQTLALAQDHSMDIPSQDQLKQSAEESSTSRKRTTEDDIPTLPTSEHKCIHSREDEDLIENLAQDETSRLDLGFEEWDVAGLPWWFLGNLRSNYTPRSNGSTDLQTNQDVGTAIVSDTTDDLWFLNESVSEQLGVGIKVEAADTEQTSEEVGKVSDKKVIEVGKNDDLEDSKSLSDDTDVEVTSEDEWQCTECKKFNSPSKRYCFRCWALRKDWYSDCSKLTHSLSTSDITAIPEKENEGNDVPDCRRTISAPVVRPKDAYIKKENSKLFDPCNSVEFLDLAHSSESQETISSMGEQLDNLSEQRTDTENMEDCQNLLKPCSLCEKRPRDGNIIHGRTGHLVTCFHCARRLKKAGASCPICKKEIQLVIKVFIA
Target sequence (Q00987 whole entry, looked up): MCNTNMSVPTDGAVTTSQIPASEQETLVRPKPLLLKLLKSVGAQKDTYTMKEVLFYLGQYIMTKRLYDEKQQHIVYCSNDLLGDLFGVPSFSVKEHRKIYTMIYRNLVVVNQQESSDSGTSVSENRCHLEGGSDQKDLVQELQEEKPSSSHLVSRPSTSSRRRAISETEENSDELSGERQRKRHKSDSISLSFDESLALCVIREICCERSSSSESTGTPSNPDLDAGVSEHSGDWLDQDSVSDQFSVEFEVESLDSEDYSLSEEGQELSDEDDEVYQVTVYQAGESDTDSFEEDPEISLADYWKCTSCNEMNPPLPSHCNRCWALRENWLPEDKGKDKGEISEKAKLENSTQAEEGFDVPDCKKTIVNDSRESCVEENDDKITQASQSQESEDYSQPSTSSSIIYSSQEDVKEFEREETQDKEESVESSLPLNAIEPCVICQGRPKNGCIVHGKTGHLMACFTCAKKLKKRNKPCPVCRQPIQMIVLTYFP
CSC inhib – cancer stem cell viability inhibitors, primary screen, luminescence; cancer stem cell-like cells viability; inhibition, % at 7.5 µM; hit rate 1.1% among 300,000; AID 2717, 2010; in the data active = inhibition above about 75%; tested in HMLE shEcad cells
Beta cell apopt – inhibitors of cytokine-induced beta cell apoptosis, primary screen, luminescence. INS-1E cytokine-induced death, ATP luminescence, 48 h; percent of positive-control rescue, neutral wells zero. hit rate 0.8% among 300,000. protection from apoptosis, % (concentration not given with the values);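 active = Every replicate reaches about 75%, or at least half do and their mean reaches it too, limit read from the data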;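 also: 0% = cytokine-treated negative control wells and 100% = positive control rescue; higher means more ATP so stronger rescue from cytokine killing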
A1 inh – caspase 3/7 activation in MEF A1-2A-BIM cells, primary screen, A1 inhibitor project, cell-based, luminescence, HTS. Caspase-Glo 3/7 luminescence, 3 h; percent of clofoctol response, vehicle zero. caspase activation, % (test concentration not listed). hit rate 0.066% among 330,000;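 active = over half of replicate activation scores above 10%, or exactly half above 10 with the replicate mean above 10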
aSyn UTR inh – MLPCN primary screen, SNCA 5' untranslated region | alpha-synuclein 5'UTR reporter, inhibitor activity | inhibition, % (tested at 7.5 µM) | hit rate 0.82% among 300,000; in the data active = inhibition above about 60%;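 also: H4 neuroglioblastoma cells stably carrying SNCA 5'UTR luciferase fusion; 0% = DMSO wells and 100% = positive control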
Mdm2 MdmX conf – Mdm2-MdmX complex disruptors, retested hits, confirmation, luminescence, single concentration. shares compounds with Mdm2 MdmX PPI. Mdm2-MdmX binding, luminescent assay. inhibition, % at 8 µM. hit rate 55% among 10,000; in the data active = inhibition above about 40%
Full FLuc ctr – full-length luciferase signal inhibition, confirmation, counter-screen for Mdm2/MdmX interaction inhibitor project, cell-based, single concentration, SaOS-2; AID 504607, 2011; SaOS-2 full-length luciferase counterscreen, luminescence; hit rate 77% among 6,200; inhibition, % at 8 µM; shares compounds with Mdm2 MdmX PPI;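 active = mean inhibition at 8 µM reaching about 37%, which flags the compound as non-specific, limit read from the data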;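 also: p53-null SaOS-2 cells with luciferase driven by a doxycycline-inducible promoter; compound on cells about two nights before reading with doxycycline added after day one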
The depositor's hits bear a star; ? = inconclusive; · = not tested or not shown. Shown are actives, neighbours in structure and some others; about 4.1% of the full set was active somewhere.

SMILES	Mdm2 MdmX PPI	CSC inhib	Beta cell apopt	A1 inh	aSyn UTR inh	Mdm2 MdmX conf	Full FLuc ctr
COc1cc2c(cc1OC)C(COc1ccc([N+](=O)[O-])cc1)NCC2 (stereo not given)	-8	0	9	0	20	·	·
CC(=O)c1ccc(-c2ccc(C(=O)Nc3nc(C)c(C(C)=O)s3)o2)cc1	6	·	5	-1	·	·	·
Oc1ccccc1/C=N/Nc1cc(N2CCCC2)nc(N2CCCC2)n1	50	-5	16	-1	2	30	·
CCOC(=O)c1ccc(NC(=O)Cn2ncc(Cl)c(Cl)c2=O)cc1	89*	90*	8	3	-2	100*	51*
COc1ccc(CCn2c(C)cc(C(=O)CSc3nnnn3-c3ccccc3)c2C)cc1OC	59*	-6	·	-1	28	7	·
CCc1nnc(NS(=O)(=O)c2ccc(NC(=O)CCC(=O)OC)cc2)s1	-12	-7	-11	0	-12	·	·
O=C(O)c1ccc(/C=N\Nc2ccc(S(=O)(=O)N3CCOCC3)cc2[N+](=O)[O-])cc1	2	-17	-3	0	-11	·	·
CCC(ONc1ccccc1C(F)(F)F)(C(=O)NN(C)C)c1ccccc1 (stereo not given)	-8	40	-6	-2	·	·	·
COC(=O)C1C(=O)c2c([nH]c(C(=O)OC3CCCC3)c2C)CC1C (stereo not given)	-73	1	3	-1	-131	·	·
Cc1cc(/C=N/NC(=O)c2ccncc2)c(C)n1-c1ccccc1	-7	10	-2	2	-47	·	·
COc1ccc(NS(=O)(=O)c2ccc(O)c(NC(=O)c3ccc(S(=O)(=O)N4CCCCCC4)cc3)c2)cc1	-9	·	-6	1	-56	·	·
CCOc1ccc(-c2cc(CCCC(=O)Nc3cccc(OC)c3)no2)cc1	54*	57	-6	-1	68*	45*	61*
NC(=O)c1ccccc1OCc1nnc(-c2ccccc2Br)o1	-15	5	7	0	-57	·	·
CN(C)CCCN(C(=O)c1ccc(S(=O)(=O)N2CCc3ccccc3C2)cc1)c1nc2ccc(F)cc2s1	97*	91*	62	30*	99*	26	·
O=C1/C(=C/c2cccs2)SC(=S)N1CC(=O)N1CCCCC1CCO (stereo not given)	32	0	-14	2	2	·	·
CC(=O)/C(C#N)=C1\NC(=O)C(Cc2ccccc2C)S1 (stereo not given)	83*	46	-3	0	32	70*	41*
O=C(NCCc1cccnc1)C1CCC(=O)N(Cc2ccc(Cl)cc2)C1 (stereo not given)	21	·	·	·	6	·	·
O=C(NC1CC1)c1ccc2c(c1)S(=O)(=O)c1cc(Cl)ccc1C2=O	95*	-9	-6	0	·	94*	38*
Cc1nonc1OCCN1CCN(c2ccc([N+](=O)[O-])cc2)CC1	19	2	5	1	-12	·	·
Nc1c(C(=O)CSc2nc3ccccc3o2)c(=O)[nH]c(=O)n1C1CC1	80*	·	1	0	·	19	·
COc1ccc(Cn2c(O)c(C=Nc3ccccc3C(=O)O)c3ccccc3c2=O)cc1	9	21	-1	1	2	·	·
CC(=O)c1ccc(N=c2scc(C)n2C(C)C)cc1	16	1	0	0	-11	·	·
COc1ccc(NC(=O)N(C)C[C@H]2Oc3c(NC(=O)Nc4ccc(C(F)(F)F)cc4)cccc3C(=O)N([C@H](C)CO)C[C@@H]2C)cc1	60*	·	0	1	·	43*	69*
Brc1ccc(/C=N/Nc2ncnc3c2cnn3Cc2ccccc2)cc1	95*	·	26	0	-8	48*	68*
Cc1ccc(NC(=O)CSc2ccc(-c3ccccn3)nn2)cc1	55*	0	0	0	-13	41*	79*
SMILES	Mdm2 MdmX PPI	CSC inhib	Beta cell apopt	A1 inh	aSyn UTR inh	Mdm2 MdmX conf	Full FLuc ctr
CS(=O)(=O)N1CCN(c2ccccc2NC(=O)c2ccc(-c3ccc(Cl)cc3Cl)o2)CC1	21	-8	21	1	10	·	·
COc1ccc(-n2ncc3c(N(C)C4CCCCC4)ncnc32)cc1	88*	19	-5	-1	94*	92*	102*
COc1ccc(NCc2nnc(SCC(=O)Nc3nc(-c4ccccc4)cs3)n2-c2ccccc2)cc1	49	-4	?	0	2	·	·
O=C(O)CC(Sc1n[nH]c(=S)s1)C(=O)O (stereo not given)	4	0	-6	0	·	·	·
COc1ccc2[nH]c3c(c2c1)CCN1C(=O)C(CC(=O)NC(C)(C)C)C[C@H](C(=O)N2CCOCC2)[C@@]31CCC1CCCC1 (stereo not given in full)	12	·	·	·	·	·	·
O=C(CSc1nc(-c2ccc(F)cc2)cc(C(F)(F)F)n1)Nc1ccc2c(c1)OCO2	61*	13	7	0	24	37	75*
COc1cccc(-c2nc(C(=O)NCC3CCCO3)cc3c2[nH]c2ccccc23)c1 (stereo not given)	65*	30	33	1	2	25	·
O=C(Nc1cccc(-c2cn3ccccc3n2)c1)c1cccc(Cl)c1	75*	?	58	-2	-39	-8	·
Cc1cc(C)c(NS(=O)(=O)c2cccc3cccnc23)c(C)c1	-43	-4	0	-1	-38	·	·
Cc1ccc(-c2nc3cccnc3s2)cc1NC(=O)C1c2ccccc2Oc2ccccc21	70*	·	·	·	-58	10	·
COc1cccc(/C=N/Nc2ncnc3scc(-c4ccccc4)c23)c1O	82*	111*	103*	-1	?	80*	14
COc1ccc(NS(=O)(=O)NC(=O)c2c[nH]c3ccccc23)cc1	16	2	-1	1	-38	·	·
Cc1cc(Sc2ccc([N+](=O)[O-])cn2)ccc1Br	21	25	-11	0	-8	·	·
Cc1ccc(NC(=O)C2=C(c3ccccc3)S(=O)(=O)CCS2(=O)=O)cc1	95*	79*	?	2	-10	95*	52*
Cn1c(SCC(=O)Nc2ccc(F)cc2)nc2c([nH]c3ccccc32)c1=O	91*	15	30	1	16	46*	90*

Screens (PubChem)
